# Bioassay records from PubChem.
# A selection: hits, their analogues and other compounds. The true share with any hit is near 2.2%.
# PAX8 reporter: PAX8 transcriptional activity inhibition; RMG-I TPO-luciferase reporter, SteadyGlo, 24 h; inhibition, % at 12.6 µM; actives 1.2% (n = 360,000); AID 652154;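 active = mean replicate inhibition at least 60% with every replicate also reaching 60%; inconclusive = only one of the two criteria is met; inactive = mean below 60% and not all replicates reaching 60%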;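 also: luciferase light reporting Pax8 driven TPO promoter activity; plate controls were median of neutral control wells for no effect and mitoxantrone controls for full effect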
# LMP1 NFkB inh: Epstein-Barr LMP1 NF-kappaB reporter inhibition. actives 0.69% (n = 350,000). LMP1-induced NF-kappaB luciferase reporter cells, luminescence. inhibition, % at 12.5 µM; in the data active = inhibition above about 41%; inconclusive = no clear call, values can overlap the other calls;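 also: 0% = neutral control wells and 100% = reference inhibitor control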
# Shn3 inh set2: inhibitors of Schnurri-3 3'UTR reporter in osteoblasts; inhibition, % at 12.5 µM; Clone20 osteoblast Shn3 3'UTR firefly luciferase, 24 h; actives 0.52% (n = 360,000);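 active = mean inhibition of at least 75% with every replicate also reaching 75%; inconclusive = mean inhibition at least 75% but some replicate below; inactive = mean inhibition below 75%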;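 also: 0% = median of neutral control wells and 100% = pilot-screen positive control compound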
# TRPM1 prom inh: reduces MITF-dependent TRPM1 promoter luciferase signal; SK-MEL-5 TRPM1 promoter luciferase, 24 h; inhibition, % at 12.5 µM; actives 0.83% (n = 330,000); AID 488899;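 active = mean inhibition across replicates of 60% or more, whatever share of single replicates reaches that level; inconclusive = some that reach 60%, reason not given; inactive = mean inhibition across replicates below 60%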
# LGR2 inh: inhibitors of bursicon-induced Drosophila LGR2 receptor cAMP signaling | HEK293 LGR2, CRE-luciferase, bursicon-stimulated, 4 h | inhibition, % at 9.99 µM | actives 0.35% (n = 380,000);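 active = drop in luminescence signal, shown as inhibition above about 50% in the replicate tests, limit read from the data, passing the limit was not always enough; inconclusive = probably only some replicates passing the limit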;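 also: agonist challenge used bursicon conditioned medium at about half maximal strength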
# EWS-Fli block: EWS/Fli transcriptional activity inhibition | A673 NR0B1-luciferase reporter, viability-normalised | inhibition, % at 12.6 µM | actives 0.67% (n = 350,000) | AID 651661;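 active = mean inhibition of at least 50% after viability correction, with every replicate also passing that limit; inconclusive = mean reaches 50% but only one of two replicates passes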;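 also: firefly luciferase signal divided by Alamar Blue viability fluorescence both relative to DMSO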
# The depositor's hits bear a star; ? = inconclusive; / = no result shown.
SMILES,PAX8 reporter,LMP1 NFkB inh,Shn3 inh set2,TRPM1 prom inh,LGR2 inh,EWS-Fli block
c1ccc2c(NCCc3c[nH]c4ccccc34)c3ccccc3nc2c1,-15.1,-55.7,73.5,87.9*,18.3,43.5
CCNc1ccc(Br)cc(C(=O)/C=C/c2ccccc2Cl)c1=O,/,83.3*,64.6,30.7,/,/
CC(C1CC1)N(Cc1ccccc1)C(=S)Nc1cccc(C(F)(F)F)c1 (stereo unspecified),118.1*,3.8,34.7,11.5,20.5,3.4
C[C@@H]1CCCCO[C@@H](CN(C)CC2CCCCC2)[C@H](C)CN([C@H](C)CO)C(=O)c2cc(NS(=O)(=O)c3ccccc3)ccc2O1,22.9,/,/,/,-1.9,8.3
Cc1cc(Sc2ncnc(N)c2[N+](=O)[O-])ncn1,/,-9.8,98.6*,77.6*,/,/
COc1ccccc1-c1cn(CC[C@@H]2CC[C@@H](NS(=O)(=O)c3ccccc3C)[C@H](CO)O2)nn1,31.3,/,/,/,5.0,8.3
COc1ccccc1C#Cc1ccc2c(c1)O[C@@H](CN(C)Cc1cccnc1)[C@H](C)CN([C@@H](C)CO)S2(=O)=O,68.1*,/,/,/,42.5,15.4
O=C1C2C3C=CC(C4CC34)C2C(=O)N1/N=C/c1ccc(-c2ccc([N+](=O)[O-])cc2)o1 (stereo unspecified),-1.3,-3.1,-7.4,19.2,-10.3,3.8
Cc1cc([N+](=O)[O-])nn1CCCC(=O)Nc1sc2c(c1C(N)=O)CCC(C)C2 (stereo unspecified),97.5*,2.2,2.7,2.3,0.1,-3.7
CC(=O)N1N=C(c2ccc(C(C)(C)C)cc2)OC1(C)C,70.1*,-0.3,30.9,4.6,-14.6,16.0
CCN1/C(=C/C=C/C=C/C=C/c2sc3ccccc3[n+]2CC)Sc2ccccc21,9.8,35.9,77.8,94.8*,-2.1,22.5
CC1(C)C(=O)C=CC(=O)C(C)(C)C(=O)C=CC(=O)C(C)(C)C2=CC=C(O2)C(C)(C)C(=O)C=CC1=O,0.8,-11.6,9.4,91.7*,23.3,10.5
O=C(NCC[C@H]1CC[C@@H](NS(=O)(=O)Cc2ccccc2)[C@H](CO)O1)C1CCC1,1.8,/,/,/,10.9,-2.8
COc1ccc(NC(=O)C2Cc3c(-c4cccc(NC(C)=O)c4)ccnc3O2)cn1 (stereo unspecified),51.1,/,26.0,/,-7.6,63.4*
C[C@@H]1CN([C@@H](C)CO)C(=O)c2cccc(NS(=O)(=O)c3ccc(F)cc3)c2O[C@@H]1CN(C)S(=O)(=O)c1ccccc1,13.2,/,/,/,-6.5,-3.1
Cc1cc(C(=O)Nc2cccc3c2O[C@@H](CN(C)CC2CCCCC2)[C@H](C)CN([C@H](C)CO)C3=O)n(C)n1,11.5,/,/,/,-4.5,-16.3
N#C[C@@H]1[C@@H](c2ccc(-c3cccc(F)c3)cc2)[C@H](CO)N1C(=O)NC1CCCC1,89.4*,/,/,/,23.4,7.8
C[C@H]1CN([C@@H](C)CO)C(=O)c2cccc(NC(=O)Nc3ccc(F)cc3)c2O[C@H]1CN(C)C(=O)Nc1ccc(C(F)(F)F)cc1,79.5*,/,/,/,6.6,7.5
CN1CCN(C(=O)C[C@@H]2CC[C@@H]3[C@H](COc4ccc(NC(=O)C5CCCCC5)cc4C(=O)N3C)O2)CC1,-4.4,/,/,/,3.6,8.4
O=c1oc2ccccc2c(O)c1/C=N/c1ccccn1,/,49.6*,-3.7,13.4,/,/
O=C(c1cc(-c2ccco2)on1)N1CCN(C(c2ccccc2)c2ccccc2)CC1,/,3.5,23.7,75.0*,13.1,/
CCc1nc(N2[C@@H](C#N)[C@H](c3ccccc3-c3ccccc3F)[C@@H]2CO)sc1C,-14.7,/,/,/,22.6,58.1*
O=C(C[C@@H]1CC[C@@H](NC(=O)c2ccncc2)[C@H](CO)O1)Nc1ccc(-c2ccccc2)cc1,/,/,/,/,-2.3,0.1
O=C1CCCC2=C1C(c1ccco1)Nc1ccc(C(=O)c3ccccc3)cc1N2 (stereo unspecified),/,-6.6,23.7,9.4,/,/
Cc1cc(/C=C2\SC(=S)N(C)C2=O)c(C)n1-c1ccc(O)cc1,7.1,47.5*,-37.5,75.9*,64.2*,74.7*
SMILES,PAX8 reporter,LMP1 NFkB inh,Shn3 inh set2,TRPM1 prom inh,LGR2 inh,EWS-Fli block
COC(=O)C(CC#Cc1ccc2c(c1)[C@]1(C(=O)N2)[C@H](C(=O)NC[C@H](O)c2ccccc2)[C@H]2C(=O)O[C@H](c3ccccc3)[C@H](c3ccccc3)N2[C@@H]1c1ccccc1OCCO)C(=O)OC,100.6*,/,/,/,/,70.9*
COCC(=O)Nc1ccc2c(c1)C(=O)N(C)C[C@@H](OC)[C@H](C)CN(C(=O)NC(C)C)[C@@H](C)CO2,/,/,/,/,6.6,1.9
O=C(N/N=C/c1c(O)ccc2ccccc12)c1ccc(CO)nc1,71.3*,19.3,81.7,46.4,/,3.9
COc1ccccc1S(=O)(=O)N[C@H]1C=C[C@@H](CC(=O)NCc2cccc(F)c2)O[C@H]1CO,5.5,/,/,/,-14.6,0.2
CCCCC(CC)C(=O)O (stereo unspecified),/,2.4,-0.1,/,20.1,-3.9
COc1ccc(-c2cc(C(=O)N3CCN(C(c4ccccc4)c4ccccc4)CC3)no2)cc1,/,6.0,15.0,-2.5,4.5,9.4
O=[N+]([O-])c1ccc(-c2ccc(/C=N/Nc3nc(NCc4ccccc4)nc(N4CCOCC4)n3)o2)cc1,45.7,-83.1,-1.9,77.0*,-12.9,/
CC(C)(C)n1ncc2c(=O)n(CC(=O)OCc3ccccc3)cnc21,/,22.6,-19.2,12.9,93.2*,/
COc1ccccc1C#Cc1ccc2c(c1)O[C@@H](CN(C)Cc1ccncc1)[C@@H](C)CN([C@H](C)CO)S2(=O)=O,4.2,/,/,/,10.2,21.6
C[C@@H]1CCCCO[C@H](CN(C)C(=O)Nc2ccc(C(F)(F)F)cc2)[C@H](C)CN([C@@H](C)CO)C(=O)c2cc(NC(=O)NC3CCCCC3)ccc2O1,-16.8,/,/,/,18.1,0.5
Cc1cccc(Nc2nc(NCc3ccco3)c3ccccc3n2)c1,/,?,88.4*,7.1,/,8.8
Clc1ccc(-c2cccs2)nn1,-13.1,2.7,1.9,-1.7,/,2.1
CCCNC(=O)C[C@@H]1C[C@H]2c3cc(NS(=O)(=O)c4cccc(OC)c4)ccc3O[C@H]2[C@@H](CO)O1,/,/,/,/,6.5,-2.9
COc1ccc(NC(=O)N(C)C[C@H]2Oc3c(NC(=O)c4ccc(-c5nccs5)cc4)cccc3C(=O)N([C@@H](C)CO)C[C@H]2C)cc1,/,/,/,/,-20.2,-11.3
C/C=C/c1ccc([C@H]2[C@@H](CO)N3C(=O)CN(S(=O)(=O)c4cccc(F)c4)C[C@H]23)cc1,/,/,/,/,3.8,17.4
OC[C@H]1O[C@@H](n2cnc3c(Nc4ccccc4)ncnc32)[C@H](O)[C@@H]1O,-14.7,7.3,-27.0,-44.7,9.9,-39.7
Cc1noc(C)c1NC(=O)Nc1ccc2c(c1)C(=O)N([C@@H](C)CO)C[C@@H](C)[C@H](CN(C)C(=O)Nc1ccc3c(c1)OCO3)OCCCC[C@@H](C)O2,/,/,/,/,-6.7,-9.5
COc1ccc(/C=C/c2nc3ccccc3c(=O)o2)cc1,84.2*,50.7*,56.8,2.0,90.3*,71.0*
